Experimental data as given in PubChem BioAssay (EPA / NIEHS).
Where “and” joins values, the source holds several entries; their conditions need not be identical. Identical values can stand only once. Records with an inconclusive call do not appear. Calls of active or inactive are those of the source. How the source made its calls: active means hit-call score of the fitted dose curve at least 0.9, where 1 is the maximum; inconclusive means response in the unintended direction; inactive means score below 0.9.

Columns and labels:
[1] = TOX21_p53_BLA_p2_viability: Viability Assessment in the Tox21 HCT-116 p53 Agonism Beta-lactamase Assay, Phase 2 (AID 2283591);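 further: actives lower the ATP signal meaning cytotoxicity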
Summary of the method: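 HCT116 p53-bla cells, 4000/well, dosed after 5 h plating (217-fold dilution of DMSO stocks) and incubated 16 h at 37C. Viability taken as cellular ATP by CellTiter-Glo luminescence after 30 min RT; signal loss marks cytotoxicity.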

[2] = target: Cellular tumor antigen p53 (Homo sapiens) (UniProt P04637); assay: TOX21_p53_BLA_p2_ratio: Tox21 HCT-116 p53 Agonism Beta-lactamase Assay, Ratio, Phase 2 (AID 2283592)
Sequence of Cellular tumor antigen p53 (Homo sapiens) (P04637 whole entry, looked up): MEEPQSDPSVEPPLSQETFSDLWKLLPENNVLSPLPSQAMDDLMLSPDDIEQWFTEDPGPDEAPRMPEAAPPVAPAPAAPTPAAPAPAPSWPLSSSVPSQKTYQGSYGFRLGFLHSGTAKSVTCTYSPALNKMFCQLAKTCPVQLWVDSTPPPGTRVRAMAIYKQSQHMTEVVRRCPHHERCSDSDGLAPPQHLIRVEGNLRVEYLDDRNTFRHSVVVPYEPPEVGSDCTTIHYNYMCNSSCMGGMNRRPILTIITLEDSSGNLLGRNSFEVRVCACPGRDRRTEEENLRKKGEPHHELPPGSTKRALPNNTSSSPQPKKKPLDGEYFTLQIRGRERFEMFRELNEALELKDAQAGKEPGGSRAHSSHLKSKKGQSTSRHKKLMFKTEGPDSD
Summary of the method: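 An inducible beta-lactamase reporter in HCT116 cells signals p53 pathway activation. After 16 h chemical exposure at 37C, cells load CCF4-AM substrate for 2 h at room temperature; activity is the cleaved/uncleaved emission ratio relative to DMSO.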

[3] = TOX21_p53_BLA_p3_viability: Viability Assessment in the Tox21 HCT-116 p53 Agonism Beta-lactamase Assay, Phase 3 (AID 2283593);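 further: cells exposed to compound for 16 h before reading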
Summary of the method: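 HCT116 cells, 4000/well, dosed 5 h after plating by pin transfer (217-fold dilution from DMSO stock) and incubated 16 h at 37C, 5% CO2. Viability read as ATP luminescence with CellTiter-Glo after 30 min at room temperature.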

[4] = target: Cellular tumor antigen p53 (Homo sapiens) (UniProt P04637); assay: TOX21_p53_BLA_p3_ratio: Tox21 HCT-116 p53 Agonism Beta-lactamase Assay, Ratio, Phase 3 (AID 2283596)
Summary of the method: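 HCT116 p53-bla cells (4000/well) given compound in DMSO (217-fold dilution) after 5 h, incubated 16 h at 37C. CCF4-AM substrate 2 h at room temperature; 460/530 nm emission ratio, gain fitted against DMSO.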

[5] = TOX21_p53_BLA_p4_viability: Viability Assessment in the Tox21 HCT-116 p53 Agonism Beta-lactamase Assay, Phase 4 (AID 2283597);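 further: hits lower the luminescence signal meaning cytotoxicity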
Summary of the method: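 Compound exposure of HCT116 cells lasts 16 h at 37C, 5% CO2, with DMSO stocks diluted 217-fold. Cellular ATP is then quantified by CellTiter-Glo luminescence after 30 min at room temperature.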

[6] = target: Cellular tumor antigen p53 (Homo sapiens) (UniProt P04637); assay: TOX21_p53_BLA_p5_ratio: Tox21 HCT-116 p53 Agonism Beta-lactamase Assay, Ratio, Phase 5 (AID 2283599)
Summary of the method: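 HCT-116 p53-bla cells (4000/well) plated 5 h, dosed with compound (217-fold DMSO dilution) for 16 h at 37 C; CCF4-AM substrate 2 h at room temperature. Activity is the 460/530 nm emission ratio (405 nm excitation), fitted in gain-of-signal direction versus DMSO.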

[7] = TOX21_p53_BLA_p5_viability: Viability Assessment in the Tox21 HCT-116 p53 Agonism Beta-lactamase Assay, Phase 5 (AID 2283600)
Summary of the method: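 Counter-readout for cytotoxicity: ATP-dependent luminescence from CellTiter-Glo, read in the beta-lactamase wells after 30 min at RT, following a 16 h compound exposure at 37C.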

[8] = target: Cellular tumor antigen p53 (Homo sapiens) (UniProt P04637); assay: TOX21_p53_BLA_p4_ratio: Tox21 HCT-116 p53 Agonism Beta-lactamase Assay, Ratio, Phase 4 (AID 2283601)
Summary of the method: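 HCT-116 p53 beta-lactamase reporter cells (4000/well) preincubated 5 h, then compound (217-fold dilution of DMSO stock) for 16 h at 37C. CCF4-AM substrate added 2 h at room temperature; 460/530 nm emission ratio fitted upward versus DMSO.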

Measured: AC50

O=C(O)CCCl
inactive: all assays above

COc1cc2c(cc1OC)-c1cc(=Nc3c(C)cc(C)cc3C)n(C)c(=O)n1CC2
active: [1] 39 µM | [2] 35.6 µM | [3] 33.4 µM | [4] 36.7 µM | [5] 36 µM | [6] 41.3 µM | [7] 32.7 µM | [8] 36.6 µM

CCCCCCCC[N+](CCCCCCCC)(CCCCCCCC)CCCCCCCC
active: [1] 18.9 µM | [2] 54.8 µM | [3] 29.3 µM | [4] 56.2 µM | [5] 36.2 µM | [6] 64.1 µM | [7] 34 µM | [8] 64.5 µM

CCCN(CCc1cccs1)[C@H]1CCc2c(O)cccc2C1
inactive: all assays above

CC(C)NCC1CCc2cc(CO)c([N+](=O)[O-])cc2N1 (stereo not drawn)
inactive: all assays above

O=C(O)CCC(=O)C(=O)O
inactive: all assays above

O=CC=C(c1ccccc1)c1ccccc1
active: [2] 46.4 µM | [3] 47.3 µM | [5] 29.8 µM
inactive: all other assays above

C/C(=C(\CCOC(=O)c1ccccc1)SS/C(CCOC(=O)c1ccccc1)=C(/C)N(C=O)Cc1cnc(C)nc1N)N(C=O)Cc1cnc(C)nc1N
inactive: all assays above

SC1CCCCC1
inactive: all assays above

CCOc1cc(-c2nccc3cc(OC)c(OC)cc23)cc(OCC)c1OCC
inactive: all assays above

CC(O)COC(C)(C)C (stereo not drawn)
inactive: all assays above

Brc1ccccc1-c1ccccc1
inactive: all assays above

C=CCN1C(=O)C(CC(C)C)NC1=S (stereo not drawn)
inactive: all assays above

Nc1nc(F)nc2c1ncn2[C@@H]1O[C@H](CO)[C@@H](O)[C@@H]1O
active: [2] 21.1 µM and 20 µM | [4] 13.2 µM and 20.6 µM | [6] 22.5 µM and 25.2 µM | [8] 22.5 µM and 24 µM
inactive: all other assays above

C=CC(=O)OCC1CC2CC1C1CCC(COC(=O)C=C)C21 (stereo not drawn)
active: [1] 65.8 µM | [2] 55.2 µM | [5] 64.1 µM | [6] 74.8 µM | [8] 53 µM
inactive: [3] | [4] | [7]

COc1cc2c(N3CCN(C(=O)Nc4ccc(OC(C)C)cc4)CC3)ncnc2cc1OCCCN1CCCCC1
active: [2] 35.5 µM | [4] 36.9 µM | [6] 34.7 µM | [8] 25.2 µM
inactive: [1] | [3] | [5] | [7]

C=CC(OCC)OCC
inactive: all assays above

CC(C)(C#N)Nc1nc(Cl)nc(NC2CC2)n1
inactive: all assays above

CCN(CC)c1ccc(C(=C2C=CC(=[N+](CC)CC)C=C2)c2ccccc2)cc1
active: [1] 1.81 µM | [2] 4.15 µM | [3] 2.75 µM | [4] 6.97 µM | [5] 1.94 µM | [6] 9.22 µM | [7] 2.93 µM | [8] 11.1 µM

O=C(O)COC(=O)Cc1ccccc1Nc1c(Cl)cccc1Cl
inactive: all assays above

C=COCC1CCC(CO)CC1 (stereo not drawn)
inactive: all assays above

Cc1cccc(C)c1OCC(=O)N[C@@H](Cc1ccccc1)[C@@H](O)C[C@H](Cc1ccccc1)NC(=O)[C@H](C(C)C)N1CCCNC1=O
active: [5] 37.5 µM
inactive: all other assays above

CCc1c2c(nc3ccc(OC(=O)N4CCC(N5CCCCC5)CC4)cc13)-c1cc3c(c(=O)n1C2)COC(=O)[C@]3(O)CC
active: [2] 5.56 µM | [4] 5.37 µM | [6] 7.41 µM | [8] 11.3 µM
inactive: all other assays above

OCCN1CCN(CCCN2c3ccccc3Sc3ccc(Cl)cc32)CC1
active: [5] 15.8 µM
inactive: all other assays above

CCCCCCCCCCCC[n+]1ccc2ccccc2c1
active: [1] 33.6 µM | [2] 11 µM | [3] 35.9 µM | [4] 15 µM | [5] 23 µM | [6] 28.5 µM | [7] 33.4 µM | [8] 21.8 µM

CCc1oc2ccccc2c1C(=O)c1cc(I)c(O)c(I)c1
inactive: [6]
active: [1] 23 µM | [2] 7.59 µM | [3] 26.1 µM | [4] 20.8 µM | [5] 11 µM | [7] 24.1 µM | [8] 6.73 µM

CC[C@@H](C(=O)O)[C@@H]1O[C@@H]([C@@H](C)[C@H](O)[C@H](C)C(=O)[C@H](CC)[C@H]2O[C@]3(C=C[C@@H](O)[C@]4(CC[C@@](C)([C@H]5CC[C@](O)(CC)[C@H](C)O5)O4)O3)[C@H](C)C[C@@H]2C)[C@@H](C)C[C@@H]1C
active: [2] 4.53 µM | [4] 7.64 µM | [6] 7.63 µM | [8] 5.21 µM
inactive: [1] | [3] | [5] | [7]

CCCCCCCC[P+](CCCCCCCC)(CCCCCCCC)CCCCCCCC
active: [1] 15.8 µM | [2] 29.2 µM | [3] 13.3 µM | [4] 13.4 µM | [5] 21.6 µM | [6] 13.2 µM | [7] 13.6 µM | [8] 31.7 µM

CCC(C)(C)c1ccc(CC(C)CN2C[C@@H](C)O[C@@H](C)C2)cc1 (stereo partly drawn)
active: [5] 32.7 µM
inactive: all other assays above

CN(C/C=C/c1ccccc1)Cc1cccc2ccccc12
inactive: all assays above

CCN(CC)CCCN(c1ccccc1)C1Cc2ccccc2C1
active: [1] 9.12 µM | [2] 23.3 µM | [3] 26.6 µM | [4] 36.3 µM | [5] 2.11 µM | [6] 36.7 µM | [7] 30.6 µM | [8] 23 µM

CC1=C(C(=O)OC(C)C)C(c2cccc([N+](=O)[O-])c2)C(C(=O)OC2CN(C(c3ccccc3)c3ccccc3)C2)=C(N)N1 (stereo not drawn)
active: [1] 10.3 µM | [2] 18.3 µM | [3] 9.2 µM | [4] 17.7 µM | [5] 34.2 µM | [6] 43.6 µM | [7] 38 µM | [8] 43.5 µM

CNCC[C@H](Oc1cccc2ccccc12)c1cccs1
active: [1] 35.4 µM | [2] 43.5 µM | [5] 35.4 µM | [8] 43.7 µM
inactive: all other assays above

CCOc1ccc2nc3cc(N)ccc3c(N)c2c1
active: [2] 30.3 µM | [4] 36.4 µM | [6] 43.5 µM | [8] 32.4 µM
inactive: all other assays above

O[C@@H](CNC[C@H](O)[C@H]1CCc2cc(F)ccc2O1)[C@@H]1CCc2cc(F)ccc2O1
active: [1] 34.9 µM | [5] 33.5 µM | [6] 37.1 µM | [7] 43.1 µM | [8] 43.4 µM
inactive: [2] | [3] | [4]

CC[C@H](C)COC(=O)/C=C/c1ccc(N=Cc2ccc(OC)cc2)cc1
active: [1] 43.5 µM | [2] 87.2 µM | [5] 46 µM | [8] 84.4 µM
inactive: all other assays above
